In PubChem BioAssay (EPA / NIEHS):
Calls of active or inactive are those of the source. How the source made its calls: active means hit-call score of the fitted dose curve at least 0.9, where 1 is the maximum; inactive means score below 0.9.

read-out: Broad substrate specificity ATP-binding cassette transporter ABCG2 (Homo sapiens) (UniProt Q9UNQ0); assay: LTEA_HepaRG_ABCG2: Life Technologies and Expression Analysis (LTEA) Assay for ABC Transporter (ABCG2) using HepaRG (AID 2283465); conditions: mRNA level, 48 h; actives raise or lower the signal
Protocol: LTEA_HepaRG is a cell based, multiplexed-readout assay that uses HepaRG, a human liver cell line, with measurements taken at 48 hours after chemical dosing on a 96-well plate.LTEA_HepaRG_ABCG2 is one of 102 assay component(s) measured in the LTEA HepaRG cell culture assay. It is a marker of Steatosis/NR mediated transport.Data from the assay component LTEA_HepaRG_ABCG2 was analyzed into 1 endpoint. This assay endpoint, LTEA_HepaRG_ABCG2, was analyzed with bidirectional fitting relative to DMSO as the negative control and baseline of activity. Using a type of inducible reporter, measures of mRNA induction for gain or loss-of-signal activity can be used to understand regulation of transcription factor activity. To generalize the intended target to other relatable targets, this assay endpoint is annotated to the transporter intended target family, where the subfamily is ABC transporter.
A total of 1060 chemcials from the ToxCast library were tested in eight-point concentration-response experiments. Cell culture and cytotoxicity assays were conducted at Thermo Fisher Scientific's Custom Services facility (Madison, WI). A single lot of human HepaRG cells (Thermo Fisher Scientific, Frederick, MD) was used for the cell culture experiments. 96-well format collagen type I coated plates of human HepaRG cells were prepared using established methods. Briefly, cryopreserved HepaRG cells were thawed, plated at a density of approximately 100,000 cells/well in HepaRG Thaw, Plate, and General Purpose media (HPRG770, Thermo Fisher Scientific), and incubated for 48 hours. 0.5% DMSO was selected as vehicle control to balance the requisite need of DMSO in HepaRG cultures to maintain differentiation (for example, baseline metabolism, proportions of hepatocytes vs. cholangiocytes), while enabling further hepatic receptor pathway activation (for example, PXR and CAR) in response to chemical exposure. 48 hours after plating, the culture medium was replaced with HepaRG Serum-Free Incudtion Media. Cells were exposed to each test chemical in duplicate and maintained in CO2 incubators for another 48 hours. Chemical plates were thawed to room temperature and 200x concentrations of treatment groups were prepared. 8-point conentration-reponse curves were made with the highest exposure at 100 uM, followed by half-log dilutions, all in 0.5% DMSO. Each test plate contained variouse controls, induction positive controls (1mM phenobarbital), cytotoxicity positive controls ([…] aflatoxin B1), vehicle controls (0.5% DMSO), and total lysis controls (0.5% DMSO). Cell morphology images were taken using an Essen IncuCyte FLR automated microscope, with six 96-well plates imaged in about 24 minutes. Images were captured and exported and JPEG files. Spent culture media was transfered to black-well plates for the LDH assay, and remaining media was sorted at -80 C for later use. Cells were treated with RLT buffer and frozen until shipped for gene expression analysis. Total RNA was isolated from the cell suspension in 75 uL of Buffer RLT (Qiagen, Germantown, MD 20874) by Quintiles/Expression Analysis (Durham, NC) using a custom isolation procedure. Total RNA from each plate well was transferred to a preamplification plate. Fluidigm's 96.96 Dynamic ArrayTM (Fluidigm, Amsterdam, the Netherlands) technology was used for gene expression analyses by quantitative reverse transcription polymerase chain reaction (qRT-PCR, performed by Quintiles/Expression Analysis, Durham, NC)89. Standard TaqManTM Assays (Applied Biosystems/ThermoFisher Scientific, Foster City, CA) were used to assess the expression of 93 genes selected based on their selectivity and sensitivity to important hepatic receptors known to be modulated by environmental chemicals; importance in human hepatocyte functionality; and hepatotoxicity. […]

Broad substrate specificity ATP-binding cassette transporter ABCG2 (Homo sapiens), sequence (Q9UNQ0 whole entry, looked up): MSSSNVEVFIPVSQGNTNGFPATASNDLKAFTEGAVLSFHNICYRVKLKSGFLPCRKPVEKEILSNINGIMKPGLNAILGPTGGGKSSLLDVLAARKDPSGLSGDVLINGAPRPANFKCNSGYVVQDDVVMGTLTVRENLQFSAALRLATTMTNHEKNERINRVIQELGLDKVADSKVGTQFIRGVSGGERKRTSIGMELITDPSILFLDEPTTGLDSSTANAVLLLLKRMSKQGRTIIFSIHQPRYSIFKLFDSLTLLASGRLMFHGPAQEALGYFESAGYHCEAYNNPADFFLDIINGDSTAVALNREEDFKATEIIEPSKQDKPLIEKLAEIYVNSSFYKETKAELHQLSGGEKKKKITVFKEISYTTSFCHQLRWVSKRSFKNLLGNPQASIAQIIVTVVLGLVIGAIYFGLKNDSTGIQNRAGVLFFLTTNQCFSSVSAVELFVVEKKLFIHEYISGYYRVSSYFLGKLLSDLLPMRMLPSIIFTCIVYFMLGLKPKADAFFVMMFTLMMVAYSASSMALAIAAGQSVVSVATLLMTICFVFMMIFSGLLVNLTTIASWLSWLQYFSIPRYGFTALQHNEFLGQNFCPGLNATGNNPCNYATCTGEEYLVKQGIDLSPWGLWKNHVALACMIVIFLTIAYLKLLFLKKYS

| SMILES | outcome | AC50 |
| --- | --- | --- |
| CC(CO)OC(C)CO (stereo not given) (tested in a mixture with another compound) | inactive | – |
| CNCc1cc(F)ccc1Oc1ccc(Cl)c(Cl)c1 | inactive | – |
| Cc1ccc(C)c(O)c1C | inactive | – |
| CCCCCC(=O)O | inactive | – |
| Cc1nc(C)nc(N2C[C@@H](C)N(c3ccnc([C@@H](C)O)n3)[C@@H](C)C2)n1 | inactive | – |
| Nc1ccc(S(=O)(=O)c2ccc(N)cc2)cc1 | inactive | – |
| O=[N+]([O-])C(CO)(CO)CO | inactive | – |
| CC(=O)Oc1ccccc1C(=O)O | inactive | – |
| O=C(N[C@@H](Cc1ccccc1)[C@@H](O)C(=O)N1C[C@@H](O)[C@@H](O)C1)c1cc2cc(Cl)ccc2[nH]1 | – | 50 µM (active) |
| CCOC(=O)CCC(=O)OCC | inactive | – |
| CCCCCCC(=O)OCC | inactive | – |
| COc1cc(C=O)ccc1O | inactive | – |
| Cc1ccc(N(C)C)cc1 | inactive | – |
| OC[C@@H](O)[C@@H](O)[C@H](O)[C@H](O)CO | inactive | – |
| CC1(C)NC(=O)NC1=O | inactive | – |
| CCCCCCCCCCC | inactive | – |
| CCc1c(C(=O)NN2CCCCC2)nn(-c2ccc(Cl)cc2Cl)c1-c1ccc(Br)cc1 | – | 50 µM (active) |
| CCCCCCCCCCCCCO | inactive | – |
| COc1ccc(S(=O)(=O)N2C(=O)[C@@](c3ccccc3OC)(N3C[C@H](O)C[C@H]3C(=O)N(C)C)c3cc(Cl)ccc32)c(OC)c1 | – | 11.7 µM (active) |
| CN1CCCC1=O | inactive | – |

| SMILES | outcome | AC50 |
| --- | --- | --- |
| NC(=O)Cn1c(=O)cc(CCN2CCN(c3nccc4sccc34)CC2)c2ccc(F)cc21 | inactive | – |
| COCCOC[C@H](CC1(C(=O)NC2CCC(C(=O)O)CC2)CCCC1)C(=O)Oc1ccc2c(c1)CCC2 (stereo not given in full) | inactive | – |
| COc1ccc2c(c1)c(CC(=O)O)c(C)n2C(=O)c1ccc(Cl)cc1 | inactive | – |
| CCCCCCOCCO | inactive | – |
| O=C(O)Cc1ccccc1Nc1c(Cl)cccc1Cl | inactive | – |
| CN1CCN(Cc2cc(-c3ccc4[nH]c(=O)oc4c3)co2)[C@@H](c2ccc(F)cc2)C1 | inactive | – |
| CCCCOC(=O)CCCCCCCCC(=O)OCCCC | inactive | – |
| c1cc(-c2ccncc2)ccn1 | inactive | – |
| CCCCCCCCCCCCCCCC | inactive | – |
| CCCCCCCCCCO | inactive | – |
| CC1=C(/C=C/C(C)=C/C=C/C(C)=C/CO)C(C)(C)CCC1 | – | 52.2 µM (active) |
| Cc1cccc(C)c1O | inactive | – |
| CC(C)c1ccc(C(=O)N=C(N)N)cc1S(C)(=O)=O | – | 0.681 µM (active) |
| Cc1ccc(C)c(C)c1 | inactive | – |
| Oc1ccc2c(c1)OC[C@@H](N1CCC(O)(c3ccc(F)cc3)CC1)[C@H]2O | inactive | – |
| O=C(OCCCCCOC(=O)c1ccccc1)c1ccccc1 | – | 0.773 µM (active) |
| COc1ccc(C)cc1N | inactive | – |
| CC(=O)C(C)=CC1C(C)=CCCC1(C)C (stereo not given) | inactive | – |
| NS(=O)(=O)c1cc2c(cc1Cl)NCNS2(=O)=O | inactive | – |
| COC(=O)c1ccc(O)cc1 | inactive | – |
